Data from the supplement of paper PMC8975748.
Counter-ions that a name gives are not always drawn.

These compounds were tested on Saccharomyces cerevisiae BY4741 SeMeCo community (assay: z-score of subpopulation abundance vs DMSO median, subpopulation auxotrophic for HLUM; higher = larger share of this subpopulation than in DMSO controls). Details: 10 µM; 24 h; SM minimal medium; subpopulation (auxotrophy): HLUM.
Summary of the method: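 Cells of a Saccharomyces cerevisiae BY4741 community, carrying four plasmids that each restored one auxotrophy and encoded a distinct fluorescent protein, were pre-grown overnight to OD600 1.0 and diluted to 0.3. A 70 µl volume was added to 384-well plates acoustically predosed with library drugs (10 µM final) and grown 24 h in minimal SM medium. After paraformaldehyde fixation, automated confocal microscopy was used, with single-auxotroph fluorescent strains for thresholds and autofluorescence correction. The abundance of each subpopulation was scored as a z-score against the vehicle-well median.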

Structure (SMILES) | z-score of subpopulation abundance
CC[C@H]1OC(=O)[C@H](C)[C@@H](O[C@H]2C[C@@](C)(OC)[C@@H](O)[C@H](C)O2)[C@H](C)[C@@H](O[C@@H]2O[C@H](C)C[C@H](N(C)C)[C@H]2O)[C@](C)(O)C[C@@H](C)CN(C)[C@H](C)[C@@H](O)[C@]1(C)O [Azithromycin] | 0.36
CN(C)C[C@@H]1CCn2cc(c3ccccc32)C2=C(C(=O)NC2=O)c2cn(c3ccccc23)CCO1 | 0.34
COc1ccc(C(C)=O)c(O)c1 [Paeonol] | 0.01
O=C(O)c1cn(-c2ccc(F)cc2)c2cc(N3CCNCC3)c(F)cc2c1=O [Sarafloxacin HCl] | -0.29
CO[C@H]1O[C@@H]2O[C@@]3(C)CC[C@H]4[C@H](C)CC[C@@H]([C@H]1C)[C@@]24OO3 [Artemether] | 0.11
COc1cccc2c1C(=O)c1c(O)c3c(c(O)c1C2=O)C[C@@](O)(C(C)=O)C[C@@H]3O[C@H]1C[C@H](N)[C@H](O)[C@H](C)O1 [Daunorubicin HCl] | 5.15
Nc1ccc(S(=O)(=O)Nc2nccs2)cc1 [Sulfathiazole] | -0.19
NCc1ccccc1CC(=O)N[C@@H]1C(=O)N2C(C(=O)O)=C(CSc3nnnn3CC(=O)O)CS[C@H]12 [Ceforanide] | 1.14
C[C@@H](O)[C@H]1C(=O)N2C(C(=O)O)=C(S[C@@H]3CN[C@H](C(=O)N(C)C)C3)[C@H](C)[C@H]12 [Meropenem] | -0.68
CN(C)CCCN1c2ccccc2CCc2ccc(Cl)cc21 [Clomipramine HCl] | 1.45
O=C1CN(/N=C/c2ccc(-c3ccc([N+](=O)[O-])cc3)o2)C(=O)N1 [Dantrolene sodium] | 0.72
